Results as given in PubChem BioAssay AID588850 (Sanford-Burnham Center for Chemical Genomics, 2011).
The campaign covered roughly 360,000 compounds. About 3,100 (0.86%) were called active. The list comes from a sample in which actives are over-represented; it also holds similar structures and randomly drawn compounds. A number with no mark means an inactive call.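 The calls were made as follows: active = at least 50% inhibition at 5 µM, scaled per plate between neutral and stimulator controls; inactive = the rest.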

Assay: NF-kB reporter blockers in CF airway cells – cell-based, GFP fluorescence, uHTS, primary screen (AID 588850);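 also: PAF is a Pseudomonas aeruginosa culture filtrate used as stimulus; plate controls were PAF-stimulated DMSO wells for no effect and unstimulated DMSO wells for full effect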
Conditions: KKLEB NF-kB-GFP reporter, PAF-induced, GFP fluorescence overnight; at 5 µM; stronger effect = higher value

Structure (SMILES) | inhibition
C/C(=N/NC(=O)C1COc2ccccc2O1)c1ccco1 (stereo not drawn) | 17.3%
O=C(NNc1ccccc1Cl)C(O)(c1cccc(C(F)(F)F)c1)c1cccc(C(F)(F)F)c1 | 55.6% (active)
CCNc1nc(N)nc(Oc2ccc(OCC)nn2)n1 | -19.3%
Cc1ccc(-c2nn(-c3ccccc3)cc2/C=C2\SC(=S)N(CCCCCC(=O)O)C2=O)o1 | 53.8% (active)
CC1CCc2c(c3ccccc3[nH]c2=O)O1 (stereo not drawn) | 0.4%
Cc1nnc(NC(=O)Nc2ccc(Cl)c(Cl)c2)s1 | 83.2% (active)
Cc1ccc(CC(=O)Nc2cccc(C#N)c2)cc1 | -4.9%
Cc1cc(C)c(S(=O)(=O)c2cc(F)ccc2C)c(=O)[nH]1 | -12.1%
CCOc1ccc(CCN2C(=S)N([C@@H](CC(C)C)CN3CCC[C@@H]3CN3C(=S)NC[C@@H]3Cc3ccc(O)cc3)C[C@@H]2Cc2ccc(O)cc2)cc1 | 40.9%
Cc1cc(NS(=O)(=O)c2ccccc2)no1 | -1.3%
COc1cccc(-c2nn(-c3ccccc3)cc2/C=C(\C#N)C(=O)NCCCn2ccnc2)c1 | -21.2%
COCCCNC(=O)c1ccc(-c2c(C)noc2C)c2ccoc12 | -59%
O=C(c1ccccc1)N1CCN(C(=O)c2cc3nc(-c4ccccc4)cc(C(F)(F)F)n3n2)CC1 | -4.4%
O=C(CCl)Nc1cccc(CP(=O)(c2ccccc2)c2ccccc2)c1 | 58% (active)
Cc1cccc(CS(=O)(=O)c2ncc(Cl)c(C(=O)Nc3ccc(F)cc3)n2)c1 | 81.7% (active)
COc1ccc(-c2cc3nc(NCCOc4ccccc4)ccn3n2)cc1 | 20.8%
Cc1ccc(N(Cc2cc(=O)[nH]c3ccccc23)C(=O)CCl)cc1 | 63.4% (active)
Cc1ccc(NC(=O)Nc2cc(-c3ccccc3)nn2C)cc1Cl | -3.9%
Cc1ccc(C)c(Cn2nnc3c(=O)[nH]c(C(=O)Nc4ccc(F)cc4)nc32)c1 | 22.5%
Cc1ccc(S(=O)(=O)CCC(=O)OCC(=O)N(C)Cc2ccccc2)cc1 | 7.6%
Cc1cc(NCc2cccnc2)no1 | -9.7%
COc1cc(NC(=O)c2[nH]cnc2C(N)=O)cc(C(=O)Nc2cccc(C(F)(F)F)c2)c1 | 53.2% (active)

Structure (SMILES) | inhibition
Cn1c(C(=O)O)ccc1S(=O)(=O)N(Cc1ccccc1)Cc1ccccc1 | -3.7%
COc1ccc(-c2[nH]ncc2CN(C)Cc2cccnc2)c(F)c1 | 14.6%
NC1=CC(=O)C(=O)c2cccnc21 | 92.2% (active)
Cc1ccc(NC(=O)CN(C)C(=O)COC(=O)c2nccnc2N)cc1 | -12.4%
CC(C(=O)Nc1ccccc1-c1ccccc1)N1CCOCC1 (stereo not drawn) | 14.5%
c1ccc(C(=NNc2nc3ccccc3s2)c2ccccn2)cc1 | -25.7%
O=C(Nc1cccc([N+](=O)[O-])c1)N1CCc2ccccc2C1 | 21.9%
O=C(N/N=C/c1ccccn1)c1cccc(NC(=O)c2ccc(Cl)cc2)c1 | 8.6%
COc1ccc(/C=C/C(=O)NC(=S)NN2CCCCC2c2cccnc2)cc1 (stereo not drawn) | -13%
O=C(Nc1cccnc1)c1noc2c1CCCCC2 | -3.7%
Clc1ccc2c(c1)C1=C(C(c3ccncc3)O2)C(c2ccc(Br)cc2)n2ncnc2N1 (stereo not drawn) | 52.7% (active)
O=C(CCN1C(=O)[C@@H]2Cc3ccccc3CN2C1=O)NCCc1ccccc1 | 16%
CCOC(=O)c1c(C)[nH]c(C)c1C(=O)COC(=O)/C=C/c1cccc([N+](=O)[O-])c1 | -19.4%
C=CCn1c(SCC(=O)c2ccc(Br)cc2)nnc1C(C)NC(=O)Cc1ccc(OC)cc1 (stereo not drawn) | -6.2%
COc1cccc(C(NC(C)=O)c2nc(-c3ccccc3OC)cs2)c1 (stereo not drawn) | -4%
COc1cccc(N2CCN(CC(=O)Nc3ccnn3C3CCCC3)CC2)c1 | -19%
C=CCNC(=S)/N=c1/ccccn1Cc1ccccc1 | -16.5%
COc1cccc2sc(N(CCCN(C)C)C(=O)CCS(=O)(=O)c3ccccc3)nc12 | 88.4% (active)
CCn1c(SCC(=O)NC2CC2)nnc1-c1ccccc1OC | -0.4%
Cc1ccc(CC(=O)Nc2ccc(OC(F)F)c(Cl)c2)cc1C | 2.1%
CC(C)c1ccc2c(c1)c(SC(C)(C)C)c(CC(C)(C)C(=O)O)n2Cc1ccc(Cl)cc1 | 63.4% (active)
CCS(=O)(=O)c1ccc(C(=O)NC)c(Cl)c1Cl | 4.1%

Structure (SMILES) | inhibition
COC(=O)c1ccc(NC(=O)c2ccccc2NS(=O)(=O)c2ccccc2)cc1 | 59.8% (active)
COc1ccc(/C=C(\C#N)C(=O)NCCCn2ccnc2)cc1 | 10.2%
COc1cc(C=C(OC(C)=O)c2ccc3c(c2)OCO3)cc(OC)c1OC | -22.3%
N#C/C=C1\Sc2ccccc2C(=O)N1CC(=O)N1CCN(S(=O)(=O)c2ccccc2)CC1 | 8.2%
CCCN(c1ccc(C(C)C)cc1)S(=O)(=O)c1c(C)[nH]c(=O)[nH]c1=O | -4.9%
Cc1cc(OCC(=O)N2CCN(c3ncccn3)CC2)ccc1Cl | 1.3%
C=CCNC(=O)c1ccc2c3n(nc2c1)-c1ccc(C)cc1CO3 | -75.6%
Cc1ccc2nc(-c3ccco3)c(Cc3cccc(Cl)c3)n2c1 | 2.7%
COc1cc(OC)cc(C(=O)Nc2ccc(-c3nc4ccccc4o3)c(O)c2)c1 | -44.7%
COc1ccc(N(CC(=O)N/N=C/c2cccc3c2OCCO3)S(=O)(=O)c2ccc(NC(C)=O)cc2)cc1 | -5.5%
COc1ccc(/C=C/c2nnc(NC(=O)C(C)C)s2)cc1 | 17.7%
CC(C)n1cnc2c(Nc3cccc(Cl)c3)nc(N(CCO)CCCO)nc21 | 72.6% (active)
O=C(Nc1ccc(F)cc1)Nc1nnc([C@H]2C[C@H](O)[C@@H](CO)O2)s1 | 8%
Cc1ccc(S(=O)(=O)N2C[C@H]3n4c(=O)ccc(=O)n4C[C@H](OC(=O)NC4CCCC4)[C@@]3(O)C2)cc1 | -0.9%
O=[N+]([O-])c1ccc(Oc2ccc(F)cc2Br)c2ccncc12 | 65% (active)
O=C(Nc1nnc(Cc2ccc(Cl)cc2)s1)c1cccnc1 | 2.8%
CC(=O)NS(=O)(=O)c1ccccc1 | 10.6%
O=C1CCC(Cc2ccccc2)N1 (stereo not drawn) | 11.2%
COc1ccc(OC)c(C2N(c3ccccn3)C(=O)C3CCCN32)c1 (stereo not drawn) | -3.8%
CC1Cn2c(nnc2-c2cccs2)S1 (stereo not drawn) | 9.9%
CS(=O)(=O)c1cccc(-c2ccc3nncn3c2)c1 | 5.2%
FC(F)Oc1ccc(NC(=S)NCc2ccco2)cc1Cl | -1.9%

Structure (SMILES) | inhibition
CC(=O)Nc1ccc(NC(=O)CSCc2cnn(-c3ccccc3)c2-n2cccc2)cc1 | 11.8%
CCCn1nc(C(=O)NNC(=O)CSCC(=O)Nc2cc(C)on2)c2ccccc2c1=O | 16.2%
COc1ccc(Cl)cc1NS(=O)(=O)c1cccc(C(=O)NCC2CCCO2)c1 (stereo not drawn) | -16.2%
CC(Nc1ccc([N+](=O)[O-])cc1[N+](=O)[O-])c1ccccc1 (stereo not drawn) | 4.8%
O=C(Nn1c(-c2ccc(Cl)cc2)nc2ccccc2c1=O)c1cccnc1Cl | 0.4%
O=C(Nc1ccc2c(c1)OCO2)C1CC(c2c(F)cccc2Cl)=NO1 (stereo not drawn) | 13.8%
Cc1ccc(SCC(=O)c2cc(C)c(OC(=S)N(C)C)c(C)c2)cc1 | 0%
N#CCCn1ncc2ccccc21 | -11.2%
Cc1ccsc1C(=O)NC1CCCCC1C (stereo not drawn) | 6.2%
COc1ccc(C(CC(=O)c2ccccc2)S(=O)(=O)c2ccccc2)cc1 (stereo not drawn) | -3.5%
O=C(O)c1cc(S(=O)(=O)N(Cc2ccccc2)c2cccc(C(F)(F)F)c2)ccc1Cl | -4.7%
C=C1C(=O)[C@]23C[C@H]1CCC2[C@@]1(C)C(C[C@@H]3O)[C@](C)(C(=O)O)CC[C@@H]1O (stereo partly drawn) | 82.6% (active)
COc1ccc(CC(=O)N[C@@H]2c3cc(OC)c(OC)cc3C[C@H]2OCc2ccccc2)cc1 | -5.1%
COc1ccc(CNC(=O)/C(C#N)=C/c2cccc(OC)c2OC)cc1 | 59.3% (active)
COC(=O)C1CCN(C(=O)COC(=O)c2cc(S(=O)(=O)N3CCOCC3)ccc2C)CC1 | 5.9%
COc1ccccc1-c1nnc2n1N=C(c1ccc(OC(F)F)c(OCC3CC3)c1)CS2 | 49.1%
CCOC(=O)C1=CC[C@@H](c2ccncc2)N(S(=O)(=O)c2ccc(C)cc2)C1 | 2.5%
Cc1cc(C)c(-c2csc(NC(=O)CCCc3nc4ccccc4c(=O)[nH]3)n2)c(C)c1 | -12.5%
CC(NS(=O)(=O)c1ccccc1)c1n[nH]c(=S)n1-c1ccccc1 (stereo not drawn) | -11.4%
OC[C@@H]1CN(C2CCCC2)C[C@H](n2cnc3c(NC4CCC4)ncnc32)O1 | 6.2%
Cc1cc2c3ccccc3[nH]c(=O)n2n1 | -16.8%
Cc1ncc(CC(=O)n2cc(C(=O)c3cc(Cl)ccc3O)cn2)s1 | 60.8% (active)
